Algae TAG accum – inducers of triacylglycerol accumulation in Chlamydomonas reinhardtii algae; Chlamydomonas reinhardtii TAG, Nile Red fluorescence, 72 h; calls only at 10 µM (by protocol); actives 0.84% (n = 44,000); AID 1159537; call rule not given here;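 also: hits raise Nile Red signal meaning more stored TAG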
Calls only; . = inactive; + = active, no number. The full list was thinned out, with hits kept by preference.

SMILES	Algae TAG accum
Cn1c(/C=C/c2ccccc2)cc[n+]1C	.
COc1ccc(-c2nc3cc(NC(=O)c4ccccc4)ccc3o2)cc1	.
Cc1cc(Cl)c(OCCNCCN)c(Br)c1	.
Cc1c(NC(=O)c2c(O)c3ccccc3n(C)c2=O)c(=O)n(-c2ccccc2)n1C	.
O=C(O)c1ccccc1-c1nc2ccc([N+](=O)[O-])cc2s1	.
Cc1c(NS(=O)(=O)c2cccs2)c(=O)n(-c2ccccc2)n1C	.
CCCNC1=C(N(C(C)=O)c2cccc(F)c2)C(=O)c2ccccc2C1=O	.
Cc1cc(OCC(O)CN2CCN(c3ccccc3)CC2)ccc1C(C)C (stereo not given)	.
COc1ccccc1OCCOc1ccc(C)cc1[N+](=O)[O-]	.
COc1ccc(C(=O)Nn2cnnc2)cc1[N+](=O)[O-]	.
Nc1ccc(C(=O)Nc2ccc(Cl)cc2Cl)cc1	+
CCOc1ccc(NC(=O)c2c(-c3ccccc3)noc2C)c([N+](=O)[O-])c1	.
COc1ccccc1N1CCN(CC2=CC[C@H]3C[C@@H]2C3(C)C)CC1	.
CCC(C)N1CCN(CC2CC=CCC2)CC1 (stereo not given)	.
O=C(c1ccc(F)cc1)N1CCN(CC2CC3C=CC2C3)CC1 (stereo not given)	.
Cc1nc2sc(C#N)c(N)c2c(C)c1C	.
CCCCOc1ccc(NC(=O)CCN2C(=O)c3cccc([N+](=O)[O-])c3C2=O)cc1	.
CCN(CC)CCOc1ccccc1OCc1ccccc1	.
Cc1ccccc1OCC(=O)Nc1ccccc1[N+](=O)[O-]	.
CC1CN(CC(O)COc2ccc(C(C)(C)C)cc2)CC(C)O1 (stereo not given)	+
COc1ccccc1N1CCN(C2CCN(Cc3cccc(F)c3)CC2)CC1	+
COCCC(=O)NC12CC3CC(CC(C3)C1)C2	.
O=S(=O)(c1ccc(Cl)cc1)N1CCN(c2cccc(Cl)c2)CC1	.
COc1ccccc1-c1coc2cc(OCc3ccccc3)ccc2c1=O	.
Cc1c(NC(=O)C23CC4CC(CC(C4)C2)C3)c(=O)n(-c2ccccc2)n1C	.
SMILES	Algae TAG accum
CC(C)(Oc1ccc(Cl)cc1)C(=O)Nc1ccccc1Br	.
O=C(c1ccccc1)N1CCN(C2C3CC4CC(C3)CC2C4)CC1 (stereo not given)	.
N#CC(=Cc1cccc(F)c1)c1nc(-c2ccc([N+](=O)[O-])cc2)cs1	.
COc1cccc(N2C(=O)CC(N3CCN(c4ccccc4)CC3)C2=O)c1 (stereo not given)	.
Cc1cccc(OCCCCN2CCOCC2)c1	+
Cc1ccc(-c2nnc(-c3ccccc3Cl)o2)cc1	.
O=C(O)c1ccc(NC(=O)c2ccccc2Cl)cc1	.
Cc1ccc(C(=O)CC(=O)c2ccco2)c(O)c1	.
CCN(CC)C(=O)Cn1c(C)c(C=O)c2ccccc21	.
C/C=C(\C)CN1CCN(C/C=C/c2ccccc2)CC1	+
Clc1ccc(OCCOCCN2CCOCC2)c(Br)c1	+
CN(CCC#N)C12CC3CC(CC(C3)C1)C2	+
CN1CCC(N(C)Cc2ccc([N+](=O)[O-])cc2)CC1	.
CC(=O)Nc1ccc(Cl)c(-c2nc3cc(C)c(C)cc3o2)c1	.
CCOc1ccccc1N1CCN(C(=O)c2ccc(Cl)c(Cl)c2)CC1	.
COc1ccc(Br)cc1C(=O)Nc1ccc(Cc2ccncc2)cc1	.
O=C(O)c1ccc(CN2CCN(c3ccc([N+](=O)[O-])cc3)CC2)cc1	.
O=C(c1ccccc1)N1CCN(S(=O)(=O)c2cccc([N+](=O)[O-])c2)CC1	.
CN1CCC(N(C)Cc2cccc([N+](=O)[O-])c2)CC1	.
CCc1ccc(CN2CCC(N3CCN(c4ccccc4OC)CC3)CC2)cc1	.
Cn1cnc2c1c(=O)n(Cc1ccc([N+](=O)[O-])cc1)c(=O)n2C	.
Cc1ccc(NC(=O)Nc2nnc(SCCOc3ccccc3)s2)cc1	.
O=C(Nc1ccccc1)C1CCCN1C1CCCCC1 (stereo not given)	.
CCCCC(=O)Nc1ccc(NC(=O)c2ccc(Br)o2)cc1OC	.
O=[N+]([O-])c1ccc(C(O)CN2CCc3ccccc32)cc1 (stereo not given)	.
SMILES	Algae TAG accum
Cc1cccc(N2CCN(C(=O)C3CCN(CC(C)C)CC3)CC2)c1C	.
Cc1cccc(NC(=O)CSc2nc3ccc(C)cc3[nH]2)c1	.
C=CCC1(C#N)C(SC)=NC2=C(C(=O)CC(C)(C)C2)C1c1ccccc1 (stereo not given)	.
CCC(=NCCc1c[nH]c2ccccc12)c1c(O)n(-c2cccc(F)c2)c(=O)[nH]c1=O	.
CN(C)CCNCC12CC3CC(CC(C3)C1)C2	.
CCOC(=O)N1CCN(CC(O)COc2ccc(C(C)(C)C)cc2)CC1 (stereo not given)	.
CC(C)c1ccc(CN2CCOCC2)cc1	+
CS(=O)(=O)N(CC(=O)N1CCOCC1)c1ccc(I)cc1	.
O=C(NCCCO)c1ccc2snnc2c1	.
CC(=O)N(C1=C(Nc2ccccc2)C(=O)c2ccccc2C1=O)c1ccccc1	+
c1ccc(CCN2CCN(Cc3ccccc3)CC2)cc1	.
CCN(Cc1ccccc1)C(=O)C1CCN(Cc2ccccc2F)CC1	+
COc1ccc2nc(N=C(N)NC(=O)COc3ccc(Cl)cc3)nc(C)c2c1	.
COC(C(=O)Nc1ccc(F)c(Cl)c1)c1ccccc1 (stereo not given)	.
Cc1ccc(Cl)cc1NC(=O)c1sc2ccccc2c1Cl	.
c1ccc(CN2CCN(C3CC4CCC3C4)CC2)cc1 (stereo not given)	+
NC(N)=Nc1nc2ccccc2[nH]1	.
Nc1cc(=O)[nH]c(SCc2ccc(Br)cc2)n1	.
Clc1cc(Br)ccc1OCCCN1CCOCC1	+
O=C1c2ccc(Oc3ccc4c(c3)C(=O)N(c3nccs3)C4=O)cc2C(=O)N1c1nccs1	.
CSc1ccc(CN2CCOCC2)cc1	.
C=CCc1cc(OC)ccc1OCCCCn1ccnc1	.
O=C(O)C1CC=CCC1C(=O)Nc1nc(-c2ccc(Br)cc2)cs1 (stereo not given)	.
Cc1cc(OCCCN2CCN(C)CC2)ccc1C(C)C	.
CCc1nnc(NC(=O)c2cc(OC)c(OC)c(OC)c2)s1	.
SMILES	Algae TAG accum
CC(=O)C1=C(C)NC(SCC(=O)c2cccc([N+](=O)[O-])c2)=C(C#N)C1c1cccc(C)c1 (stereo not given)	.
Cc1c(NC(=O)c2c(F)c(F)c(F)c(F)c2F)c(=O)n(-c2ccccc2)n1C	+
COc1ccc(Cl)cc1-n1c(C)cc(C=O)c1C	.
Cc1cc(Br)ccc1OCCCN1CCOCC1	.
CCN(CC)S(=O)(=O)c1ccc2[nH]c(=O)c(=O)[nH]c2c1	.
OCCN1CCN(C/C=C/c2ccccc2)CC1	.
O=c1c(CN2CCN(Cc3ccc4c(c3)OCO4)CC2)coc2ccccc12	.
CCc1cccc(OCC(=O)Nc2cc(OC)c(OC)cc2C(=O)O)c1	+
C/C(=C\c1ccccc1)CN(C)CCN(C)C	+
CC(CNC(=O)c1ccc(C(C)(C)C)cc1)CN(C)C (stereo not given)	+
COc1ccc(NC(=O)C2=C(C)NC(=O)NC2c2ccc(N(C)C)cc2)c(OC)c1 (stereo not given)	.
Cc1c(NC(=O)CSc2nc(-c3ccccc3)cs2)c(=O)n(-c2ccccc2)n1C	.
Cc1ccc(OCCCn2ccnc2)c(Br)c1	+
Oc1ccccc1CNCCC12CC3CC(CC(C3)C1)C2	+
O=C(NC1CCCCC1)c1ccc2c(c1)C(=O)N(N1C(=O)c3ccccc3C1=O)C2=O	.
c1ccc(OCCCN2CCOCC2)cc1	.

Assay outcomes deposited in PubChem BioAssay by DiRusso Lab, Biochemistry Department, University of Nebraska.
